How the values were obtained:
Assay in all cases: log2 ratio of Biotin-Ahx-Ub-VS probe labelling (fragment/DMSO); higher = less target engagement (more negative = stronger competition), active = hit call of the paper (q ≤ 0.05, log2 ratio ≤ -1)
Settings in all cases: compound concentration: 200 uM; treatment time: 3 h
USP34 = USP34 (UniProt Q70CQ2)
Outline: (§1)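 HEK293T lysate (495 µg per sample, in Tris/CHAPS/IGEPAL buffer with protease inhibitors) was exposed in triplicate for 3 h to fragment at 200 µM or to vehicle, then to Biotin-Ahx-Ub-VS at 0.5 µM final for 1 h. Labelled DUBs were enriched on NeutrAvidin, digested with LysC and trypsin, and analysed by diaPASEF LC-MS/MS. Spectronaut label-free quantities were normalised to the global median, and values are average log2 ratios of fragment over vehicle from an unpaired t-test. Only proteins with ≥2 unique peptides were used.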

USP36 = target: T1, USP36 (UniProt Q9P275)
T1 sequence (whole entry): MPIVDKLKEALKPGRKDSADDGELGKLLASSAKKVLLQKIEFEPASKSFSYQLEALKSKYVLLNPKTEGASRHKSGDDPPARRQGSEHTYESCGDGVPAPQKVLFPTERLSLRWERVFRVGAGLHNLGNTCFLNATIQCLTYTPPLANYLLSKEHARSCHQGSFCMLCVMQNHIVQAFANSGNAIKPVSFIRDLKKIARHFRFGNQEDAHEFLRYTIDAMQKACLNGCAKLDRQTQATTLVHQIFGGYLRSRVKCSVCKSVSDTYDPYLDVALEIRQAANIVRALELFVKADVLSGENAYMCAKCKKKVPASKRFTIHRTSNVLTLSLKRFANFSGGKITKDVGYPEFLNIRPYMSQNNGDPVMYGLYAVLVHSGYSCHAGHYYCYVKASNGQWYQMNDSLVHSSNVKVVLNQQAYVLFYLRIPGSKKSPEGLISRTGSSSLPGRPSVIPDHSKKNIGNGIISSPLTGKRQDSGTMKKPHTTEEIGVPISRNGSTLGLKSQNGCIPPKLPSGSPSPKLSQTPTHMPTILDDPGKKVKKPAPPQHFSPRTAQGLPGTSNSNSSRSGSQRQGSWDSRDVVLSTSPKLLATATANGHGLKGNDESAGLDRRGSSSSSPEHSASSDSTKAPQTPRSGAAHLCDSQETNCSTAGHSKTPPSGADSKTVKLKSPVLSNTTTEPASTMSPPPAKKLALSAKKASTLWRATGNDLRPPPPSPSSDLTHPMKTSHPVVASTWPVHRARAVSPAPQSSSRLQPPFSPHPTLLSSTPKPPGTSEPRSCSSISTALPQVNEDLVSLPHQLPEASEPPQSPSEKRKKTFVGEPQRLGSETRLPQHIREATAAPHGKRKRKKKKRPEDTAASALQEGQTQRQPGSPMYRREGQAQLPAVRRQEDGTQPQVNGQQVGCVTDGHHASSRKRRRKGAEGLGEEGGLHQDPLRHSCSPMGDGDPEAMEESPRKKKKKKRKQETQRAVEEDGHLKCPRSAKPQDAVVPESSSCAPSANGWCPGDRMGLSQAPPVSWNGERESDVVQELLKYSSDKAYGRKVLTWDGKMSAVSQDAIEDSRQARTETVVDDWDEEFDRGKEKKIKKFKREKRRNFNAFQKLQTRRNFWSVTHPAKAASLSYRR
Outline: as §1

USP38 = target: T2, USP38 (UniProt Q8NB14)
T2 sequence (whole entry): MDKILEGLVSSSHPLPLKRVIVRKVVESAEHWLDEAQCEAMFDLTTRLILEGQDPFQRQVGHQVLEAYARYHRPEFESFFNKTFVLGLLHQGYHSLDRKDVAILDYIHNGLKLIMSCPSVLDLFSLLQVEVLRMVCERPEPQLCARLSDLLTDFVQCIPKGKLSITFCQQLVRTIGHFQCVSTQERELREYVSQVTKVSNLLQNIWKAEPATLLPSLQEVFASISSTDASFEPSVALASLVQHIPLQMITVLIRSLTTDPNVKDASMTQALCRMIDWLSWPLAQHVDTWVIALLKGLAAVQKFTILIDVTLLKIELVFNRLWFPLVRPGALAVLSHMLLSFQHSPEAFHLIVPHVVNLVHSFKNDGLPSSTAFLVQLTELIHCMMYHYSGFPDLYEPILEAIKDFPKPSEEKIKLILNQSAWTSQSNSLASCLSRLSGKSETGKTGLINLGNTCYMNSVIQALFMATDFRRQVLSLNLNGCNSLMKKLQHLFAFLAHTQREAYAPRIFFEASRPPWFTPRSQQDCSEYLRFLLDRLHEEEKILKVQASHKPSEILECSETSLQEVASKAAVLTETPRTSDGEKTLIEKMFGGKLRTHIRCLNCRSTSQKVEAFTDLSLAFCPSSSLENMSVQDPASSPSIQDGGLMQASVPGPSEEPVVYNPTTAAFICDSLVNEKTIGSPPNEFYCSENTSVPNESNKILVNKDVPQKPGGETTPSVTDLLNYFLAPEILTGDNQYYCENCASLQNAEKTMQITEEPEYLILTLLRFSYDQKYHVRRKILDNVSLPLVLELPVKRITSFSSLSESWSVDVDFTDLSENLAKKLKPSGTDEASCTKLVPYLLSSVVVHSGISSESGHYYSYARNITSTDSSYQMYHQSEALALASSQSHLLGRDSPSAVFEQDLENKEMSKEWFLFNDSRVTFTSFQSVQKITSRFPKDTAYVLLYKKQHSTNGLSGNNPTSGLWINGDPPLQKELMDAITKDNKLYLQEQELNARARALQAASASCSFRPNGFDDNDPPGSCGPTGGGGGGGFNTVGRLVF
Outline: as §1

USP39 = target: T3, USP39 (UniProt Q53GS9)
T3 sequence (whole entry): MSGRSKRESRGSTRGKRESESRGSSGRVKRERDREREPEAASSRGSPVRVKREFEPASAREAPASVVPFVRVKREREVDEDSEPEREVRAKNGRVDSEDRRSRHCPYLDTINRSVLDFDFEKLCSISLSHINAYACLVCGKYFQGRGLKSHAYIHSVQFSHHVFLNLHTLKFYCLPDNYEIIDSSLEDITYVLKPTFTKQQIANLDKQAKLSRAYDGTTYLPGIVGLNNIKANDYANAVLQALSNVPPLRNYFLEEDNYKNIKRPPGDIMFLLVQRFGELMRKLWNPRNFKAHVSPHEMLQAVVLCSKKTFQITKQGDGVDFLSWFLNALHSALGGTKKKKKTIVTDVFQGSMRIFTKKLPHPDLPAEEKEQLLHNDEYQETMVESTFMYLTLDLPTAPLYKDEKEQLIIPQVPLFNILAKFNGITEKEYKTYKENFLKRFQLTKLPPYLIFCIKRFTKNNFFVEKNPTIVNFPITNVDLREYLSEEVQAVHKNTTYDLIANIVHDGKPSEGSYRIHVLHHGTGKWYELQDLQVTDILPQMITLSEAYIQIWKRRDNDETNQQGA
Outline: as §1

USP4 = target: T4, USP4 (UniProt Q13107)
T4 sequence (whole entry): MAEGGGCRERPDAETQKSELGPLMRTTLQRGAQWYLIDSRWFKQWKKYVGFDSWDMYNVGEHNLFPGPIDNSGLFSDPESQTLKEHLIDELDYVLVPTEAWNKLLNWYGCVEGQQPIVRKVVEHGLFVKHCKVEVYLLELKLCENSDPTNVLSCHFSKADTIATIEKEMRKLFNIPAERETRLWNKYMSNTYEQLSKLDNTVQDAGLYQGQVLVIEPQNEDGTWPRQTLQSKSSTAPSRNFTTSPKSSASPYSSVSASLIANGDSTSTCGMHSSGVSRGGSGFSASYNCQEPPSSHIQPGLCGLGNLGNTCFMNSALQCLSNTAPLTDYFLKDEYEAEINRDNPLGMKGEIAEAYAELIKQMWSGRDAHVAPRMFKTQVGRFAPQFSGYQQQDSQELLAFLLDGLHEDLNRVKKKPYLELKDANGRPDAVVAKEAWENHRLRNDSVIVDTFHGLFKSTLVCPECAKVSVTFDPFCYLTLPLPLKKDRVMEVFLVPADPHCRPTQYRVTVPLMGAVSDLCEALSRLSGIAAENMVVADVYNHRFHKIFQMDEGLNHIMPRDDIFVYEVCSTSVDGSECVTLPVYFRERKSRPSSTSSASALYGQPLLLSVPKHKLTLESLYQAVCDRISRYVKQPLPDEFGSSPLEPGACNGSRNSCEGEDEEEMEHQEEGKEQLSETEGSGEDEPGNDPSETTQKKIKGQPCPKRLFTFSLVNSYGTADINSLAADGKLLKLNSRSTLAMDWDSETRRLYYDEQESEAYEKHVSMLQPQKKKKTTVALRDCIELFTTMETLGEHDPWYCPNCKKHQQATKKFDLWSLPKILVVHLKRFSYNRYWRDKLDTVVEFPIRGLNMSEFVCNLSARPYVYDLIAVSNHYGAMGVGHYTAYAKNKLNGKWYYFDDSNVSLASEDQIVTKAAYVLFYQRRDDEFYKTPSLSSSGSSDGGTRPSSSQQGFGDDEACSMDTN
Outline: as §1

Measured: log2 ratio of Biotin-Ahx-Ub-VS probe labelling

Sequence of USP34 (Q70CQ2 whole entry, the tested form may be a part): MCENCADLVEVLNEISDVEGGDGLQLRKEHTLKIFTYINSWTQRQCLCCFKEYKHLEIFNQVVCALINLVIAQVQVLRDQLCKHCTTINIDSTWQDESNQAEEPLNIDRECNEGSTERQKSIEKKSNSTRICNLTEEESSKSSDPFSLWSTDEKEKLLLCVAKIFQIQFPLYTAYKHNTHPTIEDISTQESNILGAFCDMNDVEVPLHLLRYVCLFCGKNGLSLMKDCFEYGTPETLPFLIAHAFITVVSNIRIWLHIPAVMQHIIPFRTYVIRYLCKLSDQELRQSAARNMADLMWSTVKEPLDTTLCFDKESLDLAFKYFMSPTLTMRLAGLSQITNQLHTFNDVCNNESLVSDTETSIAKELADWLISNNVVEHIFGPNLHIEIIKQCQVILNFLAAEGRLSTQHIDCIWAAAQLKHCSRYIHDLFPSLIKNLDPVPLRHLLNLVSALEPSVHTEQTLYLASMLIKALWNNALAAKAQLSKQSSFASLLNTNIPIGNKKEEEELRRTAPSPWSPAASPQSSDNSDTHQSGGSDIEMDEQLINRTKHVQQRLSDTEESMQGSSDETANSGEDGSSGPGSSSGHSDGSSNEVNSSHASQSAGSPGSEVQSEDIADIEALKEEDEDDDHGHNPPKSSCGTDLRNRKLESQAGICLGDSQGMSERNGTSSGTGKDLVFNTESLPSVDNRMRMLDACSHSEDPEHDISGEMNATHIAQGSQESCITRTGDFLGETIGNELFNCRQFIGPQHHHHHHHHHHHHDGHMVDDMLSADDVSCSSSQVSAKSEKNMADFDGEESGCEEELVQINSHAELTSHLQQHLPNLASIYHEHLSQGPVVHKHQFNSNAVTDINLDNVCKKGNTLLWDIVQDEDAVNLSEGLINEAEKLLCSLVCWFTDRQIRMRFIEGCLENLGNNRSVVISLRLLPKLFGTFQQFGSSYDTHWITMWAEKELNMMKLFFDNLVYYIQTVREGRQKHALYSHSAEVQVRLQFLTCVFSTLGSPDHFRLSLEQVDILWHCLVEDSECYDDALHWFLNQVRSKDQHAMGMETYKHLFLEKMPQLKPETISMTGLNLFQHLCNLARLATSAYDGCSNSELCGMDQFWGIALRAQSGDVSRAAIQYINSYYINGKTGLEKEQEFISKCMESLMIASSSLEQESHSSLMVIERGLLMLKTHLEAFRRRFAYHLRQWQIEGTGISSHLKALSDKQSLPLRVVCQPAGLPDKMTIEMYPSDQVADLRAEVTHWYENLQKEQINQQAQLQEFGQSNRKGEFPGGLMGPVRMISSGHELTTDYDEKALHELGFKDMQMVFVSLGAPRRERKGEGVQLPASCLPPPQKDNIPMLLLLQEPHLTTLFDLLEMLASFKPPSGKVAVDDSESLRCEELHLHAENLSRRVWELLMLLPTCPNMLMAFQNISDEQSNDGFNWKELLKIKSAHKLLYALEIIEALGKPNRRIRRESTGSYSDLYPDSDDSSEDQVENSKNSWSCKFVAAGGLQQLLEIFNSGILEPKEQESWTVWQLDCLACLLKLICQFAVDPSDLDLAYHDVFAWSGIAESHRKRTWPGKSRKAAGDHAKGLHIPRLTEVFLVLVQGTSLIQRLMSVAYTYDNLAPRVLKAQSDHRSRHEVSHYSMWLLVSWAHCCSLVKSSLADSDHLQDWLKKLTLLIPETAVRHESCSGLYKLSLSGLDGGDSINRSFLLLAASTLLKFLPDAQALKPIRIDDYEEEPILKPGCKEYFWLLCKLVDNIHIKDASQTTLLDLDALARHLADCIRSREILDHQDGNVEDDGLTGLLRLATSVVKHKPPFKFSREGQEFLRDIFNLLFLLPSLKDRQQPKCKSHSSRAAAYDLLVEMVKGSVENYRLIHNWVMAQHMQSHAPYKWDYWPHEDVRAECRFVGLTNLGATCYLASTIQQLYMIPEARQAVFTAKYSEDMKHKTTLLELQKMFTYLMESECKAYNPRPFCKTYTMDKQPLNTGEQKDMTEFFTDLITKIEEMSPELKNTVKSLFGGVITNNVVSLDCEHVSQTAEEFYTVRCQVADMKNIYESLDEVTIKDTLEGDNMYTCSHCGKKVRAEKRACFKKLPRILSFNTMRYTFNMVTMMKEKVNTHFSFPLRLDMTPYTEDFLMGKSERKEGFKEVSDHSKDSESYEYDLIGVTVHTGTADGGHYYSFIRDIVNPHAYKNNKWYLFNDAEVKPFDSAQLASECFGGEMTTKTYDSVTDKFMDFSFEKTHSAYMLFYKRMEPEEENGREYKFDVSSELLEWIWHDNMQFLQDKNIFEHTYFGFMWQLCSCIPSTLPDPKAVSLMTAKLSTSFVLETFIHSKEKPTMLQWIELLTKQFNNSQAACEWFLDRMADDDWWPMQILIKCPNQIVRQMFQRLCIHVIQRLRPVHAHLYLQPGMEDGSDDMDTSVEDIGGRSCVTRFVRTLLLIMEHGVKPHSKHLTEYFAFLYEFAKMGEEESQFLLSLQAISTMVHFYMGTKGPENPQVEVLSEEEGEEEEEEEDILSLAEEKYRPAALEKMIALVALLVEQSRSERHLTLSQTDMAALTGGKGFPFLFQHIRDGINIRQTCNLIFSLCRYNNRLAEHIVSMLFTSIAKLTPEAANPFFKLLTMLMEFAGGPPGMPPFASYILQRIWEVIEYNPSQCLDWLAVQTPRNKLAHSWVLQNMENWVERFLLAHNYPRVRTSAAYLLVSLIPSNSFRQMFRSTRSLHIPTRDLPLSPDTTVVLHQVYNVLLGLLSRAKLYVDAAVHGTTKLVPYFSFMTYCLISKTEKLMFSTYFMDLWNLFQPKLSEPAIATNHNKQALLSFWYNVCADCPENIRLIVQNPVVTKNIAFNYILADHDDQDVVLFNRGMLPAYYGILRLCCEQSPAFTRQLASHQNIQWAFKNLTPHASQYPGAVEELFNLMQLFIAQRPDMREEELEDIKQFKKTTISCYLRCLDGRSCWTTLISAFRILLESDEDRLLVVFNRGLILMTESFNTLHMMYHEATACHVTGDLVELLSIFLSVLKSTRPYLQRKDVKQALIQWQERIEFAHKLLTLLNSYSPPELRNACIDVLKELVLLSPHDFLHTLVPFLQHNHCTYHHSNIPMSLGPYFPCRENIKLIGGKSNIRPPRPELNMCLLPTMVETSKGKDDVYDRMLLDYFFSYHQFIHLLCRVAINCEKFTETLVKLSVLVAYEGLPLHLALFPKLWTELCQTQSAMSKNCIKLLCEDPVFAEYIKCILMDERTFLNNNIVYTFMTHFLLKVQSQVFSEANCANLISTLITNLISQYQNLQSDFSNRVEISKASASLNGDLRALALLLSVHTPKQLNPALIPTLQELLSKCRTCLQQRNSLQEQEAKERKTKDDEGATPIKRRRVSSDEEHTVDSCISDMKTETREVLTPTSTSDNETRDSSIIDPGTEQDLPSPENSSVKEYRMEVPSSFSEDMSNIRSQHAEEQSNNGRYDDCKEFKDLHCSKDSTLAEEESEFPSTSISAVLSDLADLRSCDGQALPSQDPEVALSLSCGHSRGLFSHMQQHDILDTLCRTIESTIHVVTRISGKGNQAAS

CC(NC(=O)CCl)c1cc2n(n1)CCCC2.Cl (stereo not given)
inactive: USP34 -0.00259 | USP36 0.028 | USP38 -0.215 | USP39 -0.149 | USP4 -0.121

From the supplement of paper PMC11732987, “Enantioselective OTUD7B fragment discovery through chemoproteomics screening and high-throughput optimisation” (Communications Chemistry, 2025)
